Values joined by “and” are separate entries in the source; they are usually repeats but may differ in a detail not shown here. Equal entries are not always repeated. Results filed as inconclusive are left out. Where a call stands in place of a potency, no number is given. Active and inactive are the calls of the source. Unless noted, calls come from the whole dose curve; as a rule, active = well fitted curve in the direction sought with a large enough effect in the repeat runs; inconclusive = weak or mixed curves; inactive = no such curve, though single readings can be large; an effect the other way counts as inactive or inconclusive.
Legend:
[1] = biological target: Acetylcholinesterase (Homo sapiens) (UniProt P22303); assay: Acetylcholinesterase (AChE) small molecule antagonists: enzyme-based qHTS assay with human liver microsomes (AID 1347399; calls by dose curve; note: nearly all actives have a fitted effect of over 60% in size); conditions: Potency: qHTS inhibition
Procedure, shortened: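 Recombinant human AChE (50 mU/mL in the enzyme mix) and human liver microsomes (0.25 mg/mL final) were preincubated with compound and NADPH (0.25 mg/mL final) for 30 min at 37 C. Acetylthiocholine/DTNB was then added; thiocholine was read colorimetrically after 10 min at room temperature.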

[2] = biological target: Cytochrome P450 2C19 (Homo sapiens) (UniProt P33261); assay: Cytochrome P450 Family 2 Subfamily C Member 19 (CYP2C19) small molecule antagonists: luciferase reporter qHTS assay (AID 1671197); note: nearly all actives have a fitted effect of over 65% in size
Procedure, shortened: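 P450-Glo CYP2C19 screening system; proluciferin substrate; DMSO compound stocks; 10 min RT preincubation; NADPH regeneration, 1 h at 37C; luciferin detection reagent, 20 min RT; luminescence as RLU.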

[3] = biological target: Cytochrome P450 2C9 (Homo sapiens) (UniProt P11712); assay: Cytochrome P450 Family 2 Subfamily C Member 9 (CYP2C9) small molecule antagonists: luciferase reporter qHTS assay (AID 1671198); note: nearly all actives have a fitted effect of over 50% in size
Procedure, shortened: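 P450-Glo proluciferin substrate with CYP2C9 enzyme; 10 min RT preincubation, then NADPH regeneration 1 h at 37C; luciferin detection reagent 20 min RT, luminescence in relative luminescence units.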

[4] = biological target: Voltage-gated inwardly rectifying potassium channel KCNH2 (Homo sapiens) (UniProt Q12809); assay: Human Ether-a-go-go-Related Gene (hERG) channel small molecule antagonists: fluorescence cell-based qHTS assay (AID 1671200); note: nearly all actives have a fitted effect of over 50% in size
Procedure, shortened: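 hERG-U2OS cells plated overnight at 37 C, loaded with FluxOR II dye 1 h at RT in dark; after 10 min, thallium stimulus added. Fluorescence (480/540 nm) read kinetically for 2 min at 1 s intervals.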

[5] = biological target: Cytochrome P450 3A4 (Homo sapiens) (UniProt P08684); assay: Cytochrome P450 Family 3 Subfamily A Member 4 (CYP3A4) small molecule antagonists: luciferase reporter qHTS assay (AID 1671201); note: nearly all actives have a fitted effect of over 50% in size
Procedure, shortened: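 P450-Glo CYP3A4 luminescent assay: compounds preincubated 10 min at room temperature with enzyme and proluciferin substrate, NADPH regeneration added, 1 h room-temperature reaction, stopped with luciferin detection reagent; luminescence read after 20 min. Ketoconazole positive control.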

[6] = biological target: Cytochrome P450 1A2 (Homo sapiens) (UniProt P05177); assay: Cytochrome P450 Family 1 Subfamily A Member 2 (CYP1A2) small molecule antagonists: luciferase reporter qHTS assay (AID 1671199); note: nearly all actives have a fitted effect of over 50% in size
Procedure, shortened: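 P450-Glo CYP1A2 enzyme–proluciferin substrate mix with compound 10 min at room temperature, then NADPH regeneration 1 h at room temperature. Luciferin detection reagent added, luminescence read after 20 min; furafylline positive control.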
Potency is the fitted concentration of half-maximal effect.

Chain of Cytochrome P450 2C19 (Homo sapiens) (P33261 whole entry, looked up): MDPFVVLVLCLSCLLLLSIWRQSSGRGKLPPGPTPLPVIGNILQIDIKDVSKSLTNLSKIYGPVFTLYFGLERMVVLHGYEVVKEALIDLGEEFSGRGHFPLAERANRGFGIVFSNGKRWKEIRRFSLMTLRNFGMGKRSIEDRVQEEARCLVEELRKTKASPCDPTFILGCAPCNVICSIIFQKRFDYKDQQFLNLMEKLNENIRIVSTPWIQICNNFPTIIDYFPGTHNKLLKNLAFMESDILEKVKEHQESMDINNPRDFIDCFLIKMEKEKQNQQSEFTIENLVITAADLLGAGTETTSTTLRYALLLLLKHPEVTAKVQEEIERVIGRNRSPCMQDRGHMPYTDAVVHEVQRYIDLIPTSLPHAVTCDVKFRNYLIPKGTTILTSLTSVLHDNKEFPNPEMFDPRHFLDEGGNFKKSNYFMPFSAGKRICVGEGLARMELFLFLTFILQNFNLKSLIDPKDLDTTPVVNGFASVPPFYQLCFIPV
Chain of Cytochrome P450 2C9 (Homo sapiens) (P11712 whole entry, looked up): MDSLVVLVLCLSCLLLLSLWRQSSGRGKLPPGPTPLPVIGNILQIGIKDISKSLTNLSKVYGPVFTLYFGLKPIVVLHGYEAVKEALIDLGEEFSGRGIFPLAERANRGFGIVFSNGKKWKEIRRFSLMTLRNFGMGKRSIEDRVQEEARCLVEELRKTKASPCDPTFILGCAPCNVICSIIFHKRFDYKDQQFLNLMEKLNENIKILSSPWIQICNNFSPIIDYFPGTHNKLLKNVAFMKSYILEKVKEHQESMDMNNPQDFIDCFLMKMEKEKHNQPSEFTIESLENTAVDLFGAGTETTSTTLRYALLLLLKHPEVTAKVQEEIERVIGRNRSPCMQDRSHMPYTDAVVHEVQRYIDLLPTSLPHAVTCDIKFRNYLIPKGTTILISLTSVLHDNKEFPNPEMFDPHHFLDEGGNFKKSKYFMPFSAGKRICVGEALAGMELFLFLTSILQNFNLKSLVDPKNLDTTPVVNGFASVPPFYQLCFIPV
Chain of Cytochrome P450 1A2 (Homo sapiens) (P05177 whole entry, looked up): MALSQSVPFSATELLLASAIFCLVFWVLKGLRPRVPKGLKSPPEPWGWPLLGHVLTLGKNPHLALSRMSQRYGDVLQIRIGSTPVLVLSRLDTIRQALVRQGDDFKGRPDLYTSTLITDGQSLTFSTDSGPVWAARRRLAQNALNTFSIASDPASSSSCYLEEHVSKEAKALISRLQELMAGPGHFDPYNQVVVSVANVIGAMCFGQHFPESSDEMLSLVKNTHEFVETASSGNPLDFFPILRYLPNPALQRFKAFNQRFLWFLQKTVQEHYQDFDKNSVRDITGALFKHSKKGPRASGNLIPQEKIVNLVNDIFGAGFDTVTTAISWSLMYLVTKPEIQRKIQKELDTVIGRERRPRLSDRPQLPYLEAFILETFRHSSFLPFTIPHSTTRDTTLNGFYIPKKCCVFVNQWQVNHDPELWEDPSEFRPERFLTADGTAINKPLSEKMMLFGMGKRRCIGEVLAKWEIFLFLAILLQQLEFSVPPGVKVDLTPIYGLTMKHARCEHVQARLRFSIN
Chain of Acetylcholinesterase (Homo sapiens) (P22303 whole entry, looked up): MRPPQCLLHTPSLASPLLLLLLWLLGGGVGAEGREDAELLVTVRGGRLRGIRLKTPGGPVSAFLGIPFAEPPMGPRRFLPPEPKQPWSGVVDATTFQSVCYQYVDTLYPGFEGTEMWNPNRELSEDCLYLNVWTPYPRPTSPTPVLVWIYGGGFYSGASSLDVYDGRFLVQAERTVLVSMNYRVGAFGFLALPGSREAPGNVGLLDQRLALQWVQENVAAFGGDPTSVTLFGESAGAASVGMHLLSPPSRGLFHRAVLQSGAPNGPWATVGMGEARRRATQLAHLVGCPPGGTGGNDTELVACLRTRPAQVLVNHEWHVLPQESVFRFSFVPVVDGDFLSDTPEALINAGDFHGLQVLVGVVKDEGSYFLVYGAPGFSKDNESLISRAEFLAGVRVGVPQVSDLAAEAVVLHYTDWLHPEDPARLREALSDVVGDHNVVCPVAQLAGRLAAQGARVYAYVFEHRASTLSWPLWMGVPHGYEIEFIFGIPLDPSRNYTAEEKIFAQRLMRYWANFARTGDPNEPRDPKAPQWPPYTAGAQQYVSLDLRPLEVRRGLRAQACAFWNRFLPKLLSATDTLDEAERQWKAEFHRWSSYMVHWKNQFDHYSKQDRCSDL
Chain of Voltage-gated inwardly rectifying potassium channel KCNH2 (Homo sapiens) (Q12809 whole entry, looked up): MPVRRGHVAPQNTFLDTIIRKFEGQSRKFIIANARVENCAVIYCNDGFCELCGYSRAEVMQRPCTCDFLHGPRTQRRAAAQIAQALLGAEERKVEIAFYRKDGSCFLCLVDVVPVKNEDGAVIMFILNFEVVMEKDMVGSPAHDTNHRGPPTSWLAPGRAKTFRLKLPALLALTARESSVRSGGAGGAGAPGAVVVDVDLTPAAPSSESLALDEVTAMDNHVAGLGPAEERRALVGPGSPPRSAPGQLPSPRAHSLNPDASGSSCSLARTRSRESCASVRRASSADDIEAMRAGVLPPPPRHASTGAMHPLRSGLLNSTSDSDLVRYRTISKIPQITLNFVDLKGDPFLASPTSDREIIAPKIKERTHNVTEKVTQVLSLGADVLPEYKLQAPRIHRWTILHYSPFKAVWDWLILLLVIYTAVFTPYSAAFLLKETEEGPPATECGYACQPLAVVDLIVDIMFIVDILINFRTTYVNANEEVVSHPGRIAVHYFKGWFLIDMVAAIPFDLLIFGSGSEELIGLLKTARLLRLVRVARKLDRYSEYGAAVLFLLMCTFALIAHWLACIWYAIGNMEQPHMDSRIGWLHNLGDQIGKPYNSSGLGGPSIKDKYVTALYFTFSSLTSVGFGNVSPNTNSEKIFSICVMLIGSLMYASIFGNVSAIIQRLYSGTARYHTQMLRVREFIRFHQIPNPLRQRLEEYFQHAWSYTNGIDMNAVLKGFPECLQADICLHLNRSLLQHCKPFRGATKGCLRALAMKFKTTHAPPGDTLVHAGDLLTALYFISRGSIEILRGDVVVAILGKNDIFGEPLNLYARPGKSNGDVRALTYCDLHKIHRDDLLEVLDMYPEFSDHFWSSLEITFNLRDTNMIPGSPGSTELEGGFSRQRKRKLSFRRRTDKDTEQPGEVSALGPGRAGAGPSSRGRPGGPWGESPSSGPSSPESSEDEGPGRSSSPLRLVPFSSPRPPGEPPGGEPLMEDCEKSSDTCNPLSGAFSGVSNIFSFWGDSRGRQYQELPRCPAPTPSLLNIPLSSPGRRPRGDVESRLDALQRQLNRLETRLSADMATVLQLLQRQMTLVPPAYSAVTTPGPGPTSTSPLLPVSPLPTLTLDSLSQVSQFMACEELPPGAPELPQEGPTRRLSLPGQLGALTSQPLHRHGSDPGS
Chain of Cytochrome P450 3A4 (Homo sapiens) (P08684 whole entry, looked up): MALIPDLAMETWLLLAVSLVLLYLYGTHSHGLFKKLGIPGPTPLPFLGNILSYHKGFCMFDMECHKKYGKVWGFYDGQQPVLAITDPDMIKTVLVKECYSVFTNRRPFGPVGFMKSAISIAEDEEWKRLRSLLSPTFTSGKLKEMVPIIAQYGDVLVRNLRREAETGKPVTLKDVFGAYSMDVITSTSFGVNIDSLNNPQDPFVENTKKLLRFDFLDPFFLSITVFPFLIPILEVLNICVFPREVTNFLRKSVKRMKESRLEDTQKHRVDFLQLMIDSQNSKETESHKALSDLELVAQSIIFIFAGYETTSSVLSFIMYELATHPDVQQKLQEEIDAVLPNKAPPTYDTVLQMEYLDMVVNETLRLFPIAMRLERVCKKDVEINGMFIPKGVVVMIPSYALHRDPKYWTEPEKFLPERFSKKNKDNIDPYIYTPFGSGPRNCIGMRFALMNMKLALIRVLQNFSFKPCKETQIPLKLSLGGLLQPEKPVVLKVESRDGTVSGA

SMILES	Potency [1]	Potency [2]	Potency [3]	Potency [4]	Potency [5]	Potency [6]
C[C@]12CC[C@@H]3c4ccc(OC(=O)N(CCCl)CCCl)cc4CC[C@H]3[C@@H]1CC[C@@H]2O	inactive	inactive	inactive	inactive	inactive	
O=S(=O)(c1ccc(Cl)cc1)c1ccc(Cl)cc1	inactive	0.161 µM (active)		47.7 µM (active)		
COc1cccc2c1C(=O)c1c(O)c3c(c(O)c1C2=O)C[C@@](O)(C(=O)CO)CC3OC1CC(N2CCOC(OC)C2)C(O)C(C)O1 (some centres undefined)	inactive		4.36 µM (active)	inactive		inactive
CS(=O)(=O)c1ccc(C(=O)C2C(=O)CCCC2=O)c([N+](=O)[O-])c1	inactive	72.3 µM (active)		inactive	inactive	50.3 µM (active)
O=C(NC(=O)c1c(F)cccc1F)Nc1cc(Cl)c(OC(F)(F)C(F)F)c(Cl)c1	inactive	79.6 µM (active)	39.9 µM (active)	inactive	inactive	
COc1ccc(OC)c(CC(C)N)c1 (centres undefined)	inactive		inactive	inactive	inactive	inactive
O=[N+]([O-])c1cc(C(F)(F)F)c(Cl)c([N+](=O)[O-])c1Cl	inactive		12.6 µM (active)	27.5 µM (active)	56.4 µM (active)	11.2 µM (active)
Oc1cccc(-c2ccccc2)c1	inactive	35.6 µM (active)		inactive		
O=C(CBr)c1ccc(O)cc1	inactive		inactive	inactive	inactive	31.7 µM (active)
CC(=O)C(Cl)(Cl)Cl	inactive	54.5 µM (active)		inactive	inactive	
COS(=O)(=O)c1ccc(C)cc1	inactive		inactive	inactive	inactive	inactive
OC(c1ccc(Cl)cc1)(c1ccc(Cl)cc1)C(Cl)(Cl)Cl	inactive	0.0564 µM (active)		24.5 µM (active)	inactive	
Nc1c(Oc2ccccc2)cc(O)c2c1C(=O)c1ccccc1C2=O	inactive		17.4 µM (active)	inactive	inactive	1.23 µM (active)
C[C@@H](Oc1ccc(Cl)cc1Cl)C(=O)O	inactive		inactive	inactive	inactive	inactive
Nc1ccc(Cl)cc1C(=O)c1ccccc1	inactive		39.9 µM (active)			15.9 µM (active)
Nc1ccc([N+](=O)[O-])cc1Cl	inactive	inactive		inactive	inactive	25.2 µM (active)
CCCCCCCCCCCCCCCC[n+]1ccccc1	inactive	inactive				inactive
BrC(Br)C(Br)(Br)Br	inactive	40.2 µM (active)	31.9 µM (active)		inactive	

SMILES	Potency [1]	Potency [2]	Potency [3]	Potency [4]	Potency [5]	Potency [6]
ClCCN1CCOCC1	inactive	inactive	inactive	inactive	inactive	
Oc1ccc(C2(c3ccc(O)cc3)CCCCC2)cc1	inactive	37.8 µM (active)			23.9 µM (active)	
CCCCN(CCCC)C(=S)[S-].CCCCN(CCCC)C(=S)[S-].[Zn+2]	inactive	79.6 µM (active)	20 µM (active)	inactive	28.3 µM (active)	
CCCCOCN(C(=O)CCl)c1c(CC)cccc1CC	inactive	0.894 µM (active)	3.99 µM (active)	inactive	7.1 µM (active)	
Clc1ccc(C(c2ccc(Cl)cc2)C(Cl)(Cl)Cl)cc1	inactive	20.2 nM (active) and 17.8 nM (active) and 69.2 nM (active)		13.8 µM (active)	inactive	12.6 µM (active) and 13.8 µM (active)
CCc1cc(C)cc(CC)c1-c1c(OC(=O)C(C)(C)C)n2n(c1=O)CCOCC2	inactive		inactive	inactive	8.94 µM (active)	inactive
Oc1ccc(C2(c3ccc(O)cc3)c3ccccc3-c3ccccc32)cc1	inactive	25.2 µM (active)	20 µM (active)	inactive	17.8 µM (active)	
C=CC(=O)OCC(COC(=O)C=C)(COC(=O)C=C)COC(=O)C=C	inactive		14.2 µM (active)	inactive	1.26 µM (active)	inactive
CC(=[OH+])/C=C(/C)[O-].CC(=[OH+])/C=C(\C)[O-].CC(=[OH+])/C=C(\C)[O-].[Fe]	inactive		inactive	inactive	inactive	inactive
CCOP(=S)(OCC)SCS(=O)(=O)C(C)(C)C	8.94 µM (active)		5.64 µM (active)	inactive	2.83 µM (active)	44.8 µM (active)
c1ccc(Nc2ccc3ccccc3c2)cc1	inactive	7.06 µM (active) and 5.64 µM (active)	35.4 µM (active) and 31.7 µM (active)	inactive	22.3 µM (active) and 35.6 µM (active)	
c1ccc2c(c1)OCC(C1=NCCN1)O2 (centres undefined)	inactive	inactive		inactive	inactive	inactive
CCN(CC)c1c([N+](=O)[O-])cc(C(F)(F)F)c(N)c1[N+](=O)[O-]	inactive	20 µM (active)		inactive		0.356 µM (active)
C[C@H]1CC[C@@H]2[C@@H](C)[C@H]3[C@H](C[C@H]4[C@@H]5CC=C6CC(O[C@@H]7O[C@H](CO)[C@H](O)[C@H](O[C@@H]8O[C@H](CO)[C@@H](O)[C@H](O)[C@H]8O)[C@H]7O[C@H]7O[C@@H](C)[C@H](O)[C@@H](O)[C@H]7O)CC[C@]6(C)[C@H]5CC[C@]34C)N2C1 (some centres undefined)	inactive	inactive	inactive	inactive	inactive	
CC(=O)Nc1ccc2c(c1)Cc1ccccc1-2	inactive	18.1 µM (active)	25.6 µM (active)	inactive	64.3 µM (active)	
OC(Cc1ccccc1Cl)(Cn1cncn1)C1(Cl)CC1 (centres undefined)	inactive		2 µM (active)	inactive	0.2 µM (active)	0.796 µM (active)
CSCCCN=C=S	inactive	71 µM (active)			inactive	inactive
COc1ccc(N)cc1N	inactive	732 nM (active) and 3.83 µM (active)		inactive	11.6 µM (active)	6.53 µM (active) and 38.3 µM (active)
